PLK1 PBD inh – blocks phosphopeptide binding to human PLK1 polo-box domain; P53350; hit rate 2.8% among 360,000; Potency, µM, without a hit: max response, negative = inhibition, usual class: inhibitors; Plk1 PBD binding of FITC phosphopeptide, fluorescence polarization; AID 720504; also: potency is read from the fitted curve at half-maximal effect; series mostly up to about 57 µM; % is scaled to controls: 0 for no effect and ±100 for the full control effect; nearly all actives have a fitted effect of over 65% in size
HP1b binding inh – HP1-beta chromodomain-methylated histone interaction inhibition; P83916; AlphaScreen HP1-beta / biotin-H3K9me3 peptide binding; Potency, µM (titrated, usually from 114 µM), for inactives: at the top dose activity change, negative = inhibition, most hits filed as inhibitors; hit rate 0.56% among 390,000; also: potency is read from the fitted curve at half-maximal effect; nearly all actives have a fitted effect of over 70% in size
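AlphaScreen: HP1-beta (50 nM) preformed 30 min with biotin-H3(1-18)K9me3 peptide (50 nM) in PBS pH 7.4, 0.01% Tween-20. Compound added for 30 min at RT, then streptavidin donor/nickel chelate acceptor beads (10 ug/mL) for 30 min.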
PI5P4Ka inh – blocks human PI5P4K alpha kinase activity. P48426. PI5P4Kalpha enzyme, ADP-Glo luminescence, 60 min; active compounds read low. max response, %. hit rate 1.2% among 330,000. AID 652105; active = max response of -50% or lower; inconclusive = between -30% and -50%; inactive = -30% or higher; also: value at the top dose of about 77 µM; % is scaled to controls: 0 for no effect and ±100 for the full control effect
Target sequence (P48426 whole entry, looked up): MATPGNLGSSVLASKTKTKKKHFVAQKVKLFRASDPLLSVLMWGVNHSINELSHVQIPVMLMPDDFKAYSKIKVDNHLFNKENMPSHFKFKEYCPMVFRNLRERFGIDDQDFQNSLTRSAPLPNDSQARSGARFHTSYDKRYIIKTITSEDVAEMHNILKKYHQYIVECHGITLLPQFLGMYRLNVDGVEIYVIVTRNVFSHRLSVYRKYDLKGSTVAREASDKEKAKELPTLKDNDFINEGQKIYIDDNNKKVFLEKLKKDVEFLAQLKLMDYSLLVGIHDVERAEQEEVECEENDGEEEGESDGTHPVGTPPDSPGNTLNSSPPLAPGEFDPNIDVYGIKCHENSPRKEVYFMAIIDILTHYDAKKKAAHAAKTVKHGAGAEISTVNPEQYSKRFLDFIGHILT
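Single end-point luminescence (ADP-Glo) quantified ADP from PI5P4Kalpha turnover; ATP 5 microM final, 1 h at RT, 0.1% CHAPS and 0.28 mM EGTA in HEPES pH 7.4.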
JMJD2A Tudor – JMJD2A Tudor domain (human) inhibition. O75164. AlphaScreen JMJD2A-Tudor / H3K4me3 peptide binding. Potency, µM (series often up to 114 µM), for the others: at the highest dose activity change, negative = inhibition, most hits filed as inhibitors. hit rate 4.4% among 390,000; also: potency is read from the fitted curve at half-maximal effect; % is scaled to controls: 0 for no effect and ±100 for the full control effect; nearly all actives have a fitted effect of over 50% in size
G9a block – blocks human histone lysine methyltransferase G9a; Q96KQ7; G9a H3K9 monomethylation, AlphaScreen, 2 h; Potency, µM (series often up to 102 µM), without a hit: top-dose activity, negative = inhibition, hits mostly inhibitors; hit rate 8.8% among 350,000; also: potency is read from the fitted curve at half-maximal effect; % is scaled to controls: 0 for no effect and ±100 for the full control effect; nearly all actives have a fitted effect of over 75% in size
Target sequence (Q96KQ7 913-1193 limits assumed): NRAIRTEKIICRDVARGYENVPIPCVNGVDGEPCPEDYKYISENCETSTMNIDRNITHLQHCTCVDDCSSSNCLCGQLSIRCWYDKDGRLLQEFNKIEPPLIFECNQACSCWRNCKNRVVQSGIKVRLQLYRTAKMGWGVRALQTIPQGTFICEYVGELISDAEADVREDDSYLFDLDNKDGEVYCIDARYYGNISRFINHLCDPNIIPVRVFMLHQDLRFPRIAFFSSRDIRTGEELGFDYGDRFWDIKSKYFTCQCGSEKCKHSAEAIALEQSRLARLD
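Methyltransferase reactions run at room temperature for 2 h (20 nM enzyme, 500 nM biotin-H3K9 peptide, 20 uM SAM) after a 15 min compound preincubation; product detected by AlphaScreen beads and anti-H3K9me1 antibody.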
BAZ2B block – blocks human BAZ2B; Potency, µM (top dose mostly 114 µM), inactives show at the highest dose activity change, negative = inhibition, most hits filed as inhibitors; hit rate 4.4% among 360,000; Q9UIF8; AlphaScreen BAZ2B-H3K14Ac peptide displacement; also: potency is read from the fitted curve at half-maximal effect; % is scaled to controls: 0 for no effect and ±100 for the full control effect; nearly all actives have a fitted effect of over 60% in size
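AlphaScreen displacement: compounds (up to 110uM) incubated 30 min at room temperature with a preformed 50 nM BAZ2B/50 nM biotinylated H3K14Ac peptide complex in PBS pH 7.4 with Tween-20. Donor and acceptor beads at 10 ug/mL final added, 20 min light-protected before reading.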
Numbers without * were called inactive; ! = not active in a repeat; [ ] = dose if it differs, or a comment. Shown are actives, neighbours in structure and some others; about 12% of the full set was active somewhere. Unless noted, calls follow the shape of the dose curve; as a rule, active = well fitted curve in the direction sought with a large enough effect; inconclusive = small, poorly fitted or top-dose-only effect, or another doubt; inactive = no such curve, though single readings can be large; an effect the other way counts as inactive or inconclusive.

`Cc1cccc2c1NC(=O)/C2=C\C(=O)c1cccs1` gave PLK1 PBD inh -27.3%, HP1b binding inh 8.2%, PI5P4Ka inh -17.0, JMJD2A Tudor -25.0%, G9a block inconclusive and BAZ2B block -29.7%.
CCCCC[C@H]1CN(C2CCCCC2)C(=O)[C@@H]1CC(=O)NCc1ccccc1 was read as PLK1 PBD inh -0.4%, HP1b binding inh 43.8%, PI5P4Ka inh -1.4, JMJD2A Tudor -3.6% and BAZ2B block 6.3%.
`COCCCNC(=O)C1Cc2cc(S(=O)(=O)N3CCCC3)ccc2N1C(C)=O` (stereo not drawn) gave PLK1 PBD inh 21.2µM*, HP1b binding inh 1.8%, PI5P4Ka inh -19.8, JMJD2A Tudor inconclusive, G9a block 18.3% and BAZ2B block -10.0%.
`Cc1ccnc(SCC(=O)c2ccc(Br)s2)n1` gave PLK1 PBD inh -22.0%, HP1b binding inh 50.0%, PI5P4Ka inh -2.7, JMJD2A Tudor 11.1%, G9a block 17.8µM* and BAZ2B block -35.4%.
For O=C(O)c1ccccc1C(=O)NNc1ccc(F)cc1 the results were PLK1 PBD inh -15.0%, HP1b binding inh -23.7%, PI5P4Ka inh -0.1, JMJD2A Tudor 39.8µM*, G9a block inconclusive and BAZ2B block -20.9%.
COc1ccc(C(c2nnnn2Cc2ccccc2)N2CCN(c3nc4ccccc4s3)CC2)cc1 (stereo not drawn) was read as PLK1 PBD inh -3.1%, HP1b binding inh 1.5%, PI5P4Ka inh 23.9, JMJD2A Tudor -19.7%, G9a block inconclusive and BAZ2B block -6.2%.
`CCCC(c1nnnn1CS(=O)(=O)c1ccc(C)cc1)N1CCN(c2ccccc2)CC1` (stereo not drawn) gave PLK1 PBD inh -1.7%, HP1b binding inh 20.5%, PI5P4Ka inh -5.0, JMJD2A Tudor -17.3%, G9a block 0.9%[12.7 µM] and BAZ2B block -1.0%.
Cc1ccc(N2C(=O)C3Sc4[nH]c(=O)sc4C(c4ccccc4)C3C2=O)cc1 (stereo not drawn) was read as PLK1 PBD inh -15.5%, HP1b binding inh 6.0%, PI5P4Ka inh -21.3, JMJD2A Tudor -34.1%, G9a block 51.3%[0.501 µM] and BAZ2B block 50.1µM*.
For CCOC(=O)C1CCC(CNCc2ccccc2C)CC1 (stereo not drawn) the results were PLK1 PBD inh -24.0%, HP1b binding inh 1.6%, PI5P4Ka inh 2.3, JMJD2A Tudor -5.1%, G9a block 50.1µM* and BAZ2B block 0.2%.
For CCOc1ccc(/C=N/n2cc(-c3ccccc3)[nH]c2=S)cc1 the results were PLK1 PBD inh -6.5%, HP1b binding inh inconclusive, PI5P4Ka inh 3.4, JMJD2A Tudor -28.0%, G9a block inconclusive and BAZ2B block -19.3%.
`COc1ccc(CN=Cc2c(C(F)(F)F)[nH][nH]c2=O)cc1` gave PLK1 PBD inh 26.7µM*, HP1b binding inh -1.1%, PI5P4Ka inh -3.4, JMJD2A Tudor 79.4µM*, G9a block -11.2%[59 µM] and BAZ2B block 9.9%.
Cn1c(=O)nc2n(Cc3ccccc3)c3ccccc3cc-2c1=O was read as PLK1 PBD inh -13.0%, HP1b binding inh 13.8%, PI5P4Ka inh -1.9, JMJD2A Tudor -10.5%, G9a block 8.91µM* and BAZ2B block 2.1%.
c1ccc2c(C[C@@H]3CNCCN3CCC34CC5CC(CC(C5)C3)C4)cccc2c1 was read as PLK1 PBD inh -15.5%, HP1b binding inh -3.7%, PI5P4Ka inh 2.6 and JMJD2A Tudor 39.8µM*.
`COc1ccc(N2CCN(C(=O)CCCSc3nc4ccccc4[nH]3)CC2)cc1` gave PLK1 PBD inh -8.1%, HP1b binding inh 11.6%, PI5P4Ka inh -3.7, JMJD2A Tudor -17.4%, G9a block 44.7µM* and BAZ2B block -26.1%.
Screening COc1ccc(-c2cc(C)no2)cc1S(=O)(=O)NC(C)C returned HP1b binding inh 18.9%, JMJD2A Tudor -9.1%, G9a block 0.4%[59 µM] and BAZ2B block 1.5%.
`O=C(Cn1c(=O)n(-c2ccc(F)c(Cl)c2)c(=O)c2sc3ccccc3c21)NC1CCCC1` gave HP1b binding inh 39.5%, JMJD2A Tudor -1.7%, G9a block -31.5%[59 µM] and BAZ2B block 4.3%.
`Cc1ccc(S(=O)(=O)NN2C(=O)/C(=C/c3cccn3C)SC2=S)cc1` gave G9a block 44.7µM* and BAZ2B block 50.1µM*.
For O=C(CSc1nnc(Cn2c(=O)sc3ccccc32)n1-c1ccccc1)N1CCCC1 the results were PLK1 PBD inh 2.9%, HP1b binding inh 55.4%, PI5P4Ka inh -7.2, JMJD2A Tudor -7.1%, G9a block -10.3%[59 µM] and BAZ2B block -1.1%.
Screening CCOC(=O)c1[nH]cnc1C(=O)Nc1cccc(OC)c1 returned PLK1 PBD inh -11.6%, HP1b binding inh 29.3%, PI5P4Ka inh 2.4, JMJD2A Tudor inconclusive, G9a block 28.2µM*! and BAZ2B block inconclusive.
Cc1ccc(CNC(=O)c2ccc3c(c2)NC(=O)C(CS(=O)(=O)Cc2cccc(F)c2)N3)cc1 (stereo not drawn) was read as HP1b binding inh 40.1%, JMJD2A Tudor 89.1µM*, G9a block 6.31µM* and BAZ2B block -0.6%[57.1 µM].
Screening Cc1ccc2oc3c(c(=O)c2c1)C(c1cccs1)N(CCCN(C)C)C3=O (stereo not drawn) returned PLK1 PBD inh inconclusive, HP1b binding inh 17.6%, PI5P4Ka inh 1.8, JMJD2A Tudor -22.4%, G9a block 39.8µM* and BAZ2B block -23.2%.
`O=C(COc1cccc2c1CCN(Cc1ccc(Br)cc1)C2=O)N1CCOCC1` gave PLK1 PBD inh -4.1%, HP1b binding inh 29.6%, PI5P4Ka inh 3.0, JMJD2A Tudor -11.0%, G9a block 1.6% and BAZ2B block -17.2%.
For c1ccc2c(OCCCCN3CCCC3)cccc2c1 the results were PLK1 PBD inh -1.1%, HP1b binding inh inconclusive, PI5P4Ka inh 4.4, JMJD2A Tudor 39.8µM*, G9a block 35.5µM* and BAZ2B block 56.2µM*.
Cc1ccc(-n2ncc3c(N4CCCCC4)ncnc32)cc1 was read as HP1b binding inh 63.0%, JMJD2A Tudor 16.8%, G9a block 6.6%[59 µM] and BAZ2B block 71.6%.
Screening COc1ccc(S(=O)(=O)NCc2ccccn2)cc1NC(=O)c1ccccc1C returned PLK1 PBD inh -11.2%, HP1b binding inh 10.6%, PI5P4Ka inh 5.9, JMJD2A Tudor 1µM*, G9a block -34.8% and BAZ2B block inconclusive.
For CN(Cc1nccn1C)C(=O)CC1C(=O)NCCN1Cc1cccc(Oc2ccccc2)c1 (stereo not drawn) the results were PLK1 PBD inh -5.8%, HP1b binding inh 5.0%, PI5P4Ka inh 2.2, JMJD2A Tudor -32.8%, G9a block inconclusive and BAZ2B block inconclusive.
For CSCCC(NC(=O)/C(=C\c1ccco1)NC(=O)c1ccco1)C(=O)O (stereo not drawn) the results were PLK1 PBD inh -14.8%, HP1b binding inh 29.3%, PI5P4Ka inh 2.6, JMJD2A Tudor -15.4%, G9a block inconclusive and BAZ2B block -5.6%.
`CCN(CC)c1ccc(C(=O)N2CCN(Cc3ccccc3)CC2)cc1` gave PLK1 PBD inh inconclusive, HP1b binding inh -5.0%, PI5P4Ka inh 1.0, JMJD2A Tudor inconclusive, G9a block inconclusive and BAZ2B block -11.6%.
For Cn1c(Cn2nnc3ccccc32)nnc1SCC(=O)Nc1ccc2c(c1)OCO2 the results were PLK1 PBD inh -0.7%, HP1b binding inh 25.7%, JMJD2A Tudor -6.7%, G9a block -4.3%[12.7 µM] and BAZ2B block 5.7%.

High-throughput results deposited in PubChem BioAssay by National Center for Advancing Translational Sciences (NCATS).
